Source: PubChem
Only some compounds are listed: those with a hit (about 0.51% of all), similar ones and a draw of the others.
FMDV Renilla: FMDV antiviral activity by Renilla signal. FMDV replicon cells, Renilla luciferase signal. Potency, µM (top dose mostly 57.5 µM), hits mostly inhibitors. 0.32% of 120,000 active; note: nearly all actives have a fitted effect of over 55% in size
FMDV FLuc: FMDV antiviral activity by firefly signal. Potency, µM (titrated, usually from 57.5 µM), most hits filed as inhibitors. 0.23% of 120,000 active. AID 1745856. FMDV antiviral cell assay, firefly luciferase signal; note: nearly all actives have a fitted effect of over 60% in size
Large screens that a line does not name were inactive. Calls come from the whole dose curve.

N=C(N)c1cc([N+](=O)[O-])cc([N+](=O)[O-])c1	none
Cc1nc2ccccc2c(=O)n1-c1ccc(NC(=O)c2ccc([N+](=O)[O-])cc2)cc1	FMDV Renilla 2.8µM, FMDV FLuc inconclusive
O=C(CCc1ccccc1)NC1CCN(c2ccccc2S(=O)(=O)C(F)(F)F)CC1	FMDV Renilla inconclusive
Cc1cccc(NC(=O)CC2(C(=O)O)CCCCC2)c1	none
O=[N+]([O-])c1ccc(/C=C/c2ccccc2)cc1	none
Cc1cc(Sc2ccc(Cl)cc2)nc2ccccc12	none
COCCn1c(=O)[nH]c(=O)c2c3c(cnc21)C(=O)CC(c1ccco1)C3 (stereo unspecified)	none
O=C(O)c1cc(NCc2ccc(OCc3ccccc3)cc2)ccc1N1CCOCC1	FMDV Renilla 28µM, FMDV FLuc inconclusive
CCOC(=O)N1CCN(c2ncc3c(n2)CC(c2ccc(OC)c(OC)c2)CC3=O)CC1 (stereo unspecified)	none
CCc1ccc(Nc2ncnc3sc4c(c23)CCCC4)cc1	none
COc1ccc(/C=C\c2onc(C)c2S(=O)(=O)N2CCC(C(=O)Nc3ccc(C)c(F)c3)CC2)cc1	none
COc1cc(C=O)ccc1O	none
CCCc1cc(=O)[nH]c(Nc2ccc(C(=O)O)cc2)n1	none
Cc1ccccc1C(=O)NC12CC3CC(CC(C3)C1)C2	none
CN(Cc1cccc(F)c1)Cc1cc(=O)n2cc(Br)ccc2n1	none
COc1ccc(C(CNC(=O)c2oc3ccc(Cl)cc3c2C)N2CCCCC2)cc1 (stereo unspecified)	none
c1ccc(CNc2nc(Nc3ccccc3)nc3ccccc23)cc1	FMDV Renilla 12.6µM, FMDV FLuc inconclusive
Cc1ccc(S(=O)(=O)N2CCN(C(=O)c3cc4cc(C)ccc4nc3C)CC2)cc1	none
CC(=O)N1CCN(S(=O)(=O)c2ccc(C(=O)N(C)Cc3ccccc3N3CCCCC3)cc2)CC1	none
CC(C)C[C@H](NC(=O)CCn1ccc2ccc(F)cc21)C(=O)O	none
CC1CCN(C(=O)CSc2nnc(-c3ccccc3Cl)o2)CC1	none
COC(=O)C1CN(Cc2ccc(OC)cc2)CCS(=O)(=O)N1Cc1ccc(Cl)cc1 (stereo unspecified)	none
COc1ccc(-c2onc(C)c2C)cc1S(=O)(=O)N(C)Cc1ccco1	FMDV Renilla inconclusive, FMDV FLuc 31.6µM
C=CCNc1nc2c(c(=O)n(C)c(=O)n2C)n1Cc1ccccc1Cl	none
Oc1c(Br)cc(Cl)cc1Cc1cc(Cl)cc(Br)c1O	FMDV Renilla 3.55µM, FMDV FLuc inconclusive
N#Cc1cc2c(=O)n3ccccc3nc2n(-c2nnc(SCc3ccccc3F)s2)c1=O	none
Cc1cc(C)c([N+](=O)[O-])cc1[N+](=O)[O-]	none
Cc1ccc(NC(=O)C2CCCCC2)cc1	none
O=c1c2c(-c3ccc(Br)cc3)csc2ncn1-c1ccccc1	none
COc1ccc2oc(=O)cc(CN(C)Cc3ccc(C)cc3)c2c1	FMDV Renilla 35.5µM, FMDV FLuc inconclusive
COc1cc(C2CC(=O)N3CN(c4cccc(C)c4)CSC3=C2C#N)ccc1O (stereo unspecified)	none
CCc1c(C)sc2c1CCN(C(=O)Nc1ccccc1C(=O)OC)C2c1ccc(F)cc1 (stereo unspecified)	none
CCOC(=O)c1ccc(NC(=O)CSc2nc3ccccc3c(=O)n2CCC(=O)NC2CCCCC2)cc1	none
COc1ccccc1/C=C/C(=O)c1ccc(C)cc1OC	none
CCOc1ccc(CN2CCN(Cc3ccc4c(c3)c3ccccc3n4CC)CC2)cc1	FMDV Renilla inconclusive
COc1cc(OC)c(NC(=O)NCc2ccc3c(c2)CCN3C(=O)c2ccccc2)cc1Cl	FMDV Renilla 22µM
CC(C)CN1CCOC(CNC(=O)N2CCN(S(=O)(=O)c3ccc(F)cc3)CC2)C1 (stereo unspecified)	none
CCCn1nc(C(=O)Nc2ncc(Cc3cccc(Cl)c3)s2)ccc1=O	FMDV Renilla inconclusive, FMDV FLuc 28.2µM
COc1ccc(/C=C/C(=O)c2ccc(O)c(CCCl)c2)c(Cl)c1	none
CCCNC(=O)c1ccc(NC(=O)c2ccncc2)cc1	none
CCS(=O)(=O)c1ncc(Cl)c(C(=O)N(Cc2ccccc2)C2CCS(=O)(=O)C2)n1 (stereo unspecified)	FMDV Renilla 25.1µM, FMDV FLuc inconclusive
Fc1ccccc1-c1nc(-c2cccc(Br)c2)no1	none
O=c1c2cnc(N3CCc4ccccc4C3)nc2ccn1-c1ccccc1	FMDV Renilla inconclusive, FMDV FLuc 25.1µM
Fc1ccccc1CSc1ccc(-c2cccs2)nn1	none
Cc1ccc(OCC(=O)NCCN2CCN(S(=O)(=O)c3ccc(C)cc3)CC2)cc1	none
Cc1csc(CNC(=O)c2cccc(C(N)=O)c2)n1	none
Cc1ccc(CNc2nc3c(c(=O)[nH]c(=O)n3C)n2Cc2cccc(C)c2)cc1	none
O=C(Nc1cccnc1)C1=C(c2ccccc2)S(=O)(=O)CCO1	FMDV Renilla 25µM, FMDV FLuc inconclusive
CC(C)CCNc1nc2c(c(=O)n(C)c(=O)n2C)n1Cc1ccc(Cl)cc1	none
COc1cc(C=C2CCC/C(=C\c3ccc(O)c(OC)c3)C2=O)ccc1O	FMDV Renilla inconclusive, FMDV FLuc 22µM
CCN(CC)c1cc(C)nc(Nc2ccc(NS(=O)(=O)c3ccc(OC)c(OC)c3)cc2)n1	FMDV FLuc inconclusive
O=c1c2cnc(N3CCc4ccccc4C3)nc2ccn1-c1cc(Cl)cc(Cl)c1	none
COC(=O)c1ccc(Oc2c(C)oc3cc(OCc4ccc(F)cc4)ccc3c2=O)cc1	none
Cc1ccc(C)c(N2CCN(C(=O)Cn3c(C)c4cnn(-c5ccccc5)c(=O)c4c3C)CC2)c1	FMDV Renilla 22.4µM, FMDV FLuc 25.1µM
C=CCNc1nc2c(c(=O)n(C)c(=O)n2C)n1Cc1ccc(Cl)cc1	FMDV Renilla 13µM, FMDV FLuc 14µM
Cn1c(=O)c2c(nc(NCCO)n2Cc2ccc(F)cc2)n(C)c1=O	FMDV Renilla 7.9µM, FMDV FLuc 10µM
CCOC(=O)c1noc2ncnc(NCc3ccccc3OC)c12	none
O=C(OCc1nc2ccccc2o1)c1cccc(S(=O)(=O)N2CCCC2)c1	none
CCn1c2c(c(=O)n3ncc(C(=O)Nc4cc(Cl)ccc4OC)c13)CN(Cc1ccc(OC)cc1)CC2	none
Cc1ccc(C(CCNCc2ccc(F)cc2)c2ccco2)cc1 (stereo unspecified)	none
COc1ccc(/C=C\c2onc(C)c2S(=O)(=O)N2CCC(C(=O)Nc3ccc(F)cc3F)CC2)cc1	FMDV Renilla 28.2µM, FMDV FLuc 31.6µM
COc1ccc(-n2nnnc2C2CCN(S(=O)(=O)c3cc(OC)ccc3OC)CC2)cc1	FMDV Renilla 25µM, FMDV FLuc inconclusive
Cc1cc(C)cc(Nc2cc(C)nc3nncn23)c1	none
COc1ccccc1-c1cc2nc(C)c(CCC(=O)Nc3cc(C)ccc3C)c(C)n2n1	FMDV FLuc 35.5µM
O=C(Nc1ccncc1)c1ccc(SC(F)(F)F)cc1	FMDV Renilla 20µM, FMDV FLuc inconclusive
Cc1cc(C)cc(-n2ccnc2SCC(=O)Nc2cccc3ccccc23)c1	none
O=C(NCc1ccc(-c2nc3ccccc3s2)o1)c1ccc(F)cc1F	none
O=C(/C=C/N1CCC(CCCC2CCN(/C=C/C(=O)C(F)(F)F)CC2)CC1)C(F)(F)F	FMDV Renilla 10µM, FMDV FLuc inconclusive
CCn1c(C)c(C(=O)NCc2ccccc2)c2cc(OC)ccc21	none
Cn1c(=O)c2sc3c(c2n(C)c1=O)COC(C)(C)C3	none
N#Cc1ccc(C(=O)Nc2ccc3nc(CCc4ccccc4)[nH]c3c2)cc1	none
CCOC(=O)c1ccc(Oc2nc(C)nc3c2oc2ccccc23)cc1	none
CSC(C)C(=O)NCc1ccc(C)s1 (stereo unspecified)	none
COc1cc(OC)c(NC(=O)CCc2c(C)nc3cc(-c4ccccc4OC)nn3c2C)cc1Cl	none
COc1ccc(-c2c(C(F)(F)F)oc3cc(OS(C)(=O)=O)ccc3c2=O)cc1OC	FMDV Renilla inconclusive, FMDV FLuc 3.55µM
